Assay [1] addresses Estrogen receptor (Homo sapiens) (UniProt P03372). In words: qHTS assay for small molecule agonists of estrogen receptor alpha signaling (AID 588514; calls by dose curve;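 further: 0% = vehicle only and 100% = reference agonist; nearly all actives have a fitted effect of over 70% in size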). The following applies: ER-alpha-UAS-bla HEK293, beta-lactamase ratio, 18 h; series mostly up to 76.8 µM. An outline of the steps: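 EC50 and efficacy came from Hill fits of beta-lactamase reporter signal (CCF4 dye, 2 h at room temperature) scaled between DMSO and 20 nM 17-beta-estradiol. Agonist mode: HEK293 ER-alpha-UAS-bla cells in charcoal/dextran-stripped serum medium, 18 h compound exposure at 37 C.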
A general note: Quantitative high-throughput screening tests each substance at several concentrations.

Assay [2] can be described thus: qHTS assay for small molecule antagonists of peroxisome proliferator-activated receptor delta signaling (AID 588535; active means well fitted inhibition curve with a large enough effect in the signal ratio, with a control signal flat, not every such curve was filed as active; the % refers to the signal ratio;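 on max response: cells co-treated with a PPAR-delta agonist as stimulator during compound exposure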). The following applies: HEK293T PPARd-UAS-bla, beta-lactamase FRET ratio, 18 h; 460 nm channel. An outline of the steps: (§1)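 Inhibition of PPAR-delta response element-driven beta-lactamase expression is measured in HEK293T cells exposed to a compound titration series for 18 hrs at 37 C. Half-maximal inhibition comes from Hill equation fitting.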

The target in assay [3] is Peroxisome proliferator-activated receptor delta (Homo sapiens) (UniProt Q03181). The assay is described as above. The following applies: HEK293T PPARd-UAS-bla, beta-lactamase FRET ratio, 18 h; series mostly up to 76.7 µM. An outline of the steps: as §1
Assay [4] deals with Peroxisome proliferator-activated receptor gamma (Homo sapiens) (UniProt P37231). In words: qHTS assay for small molecule agonists of peroxisome proliferator-activated receptor gamma signaling (AID 588536; active means well fitted curve in the direction sought with a large enough effect in the signal ratio, with a control signal flat, not every such curve was filed as active; the % refers to the signal ratio;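 further: 0% = DMSO basal wells and 100% = rosiglitazone at 2 µM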). The following applies: HEK293 PPARg-UAS-bla, beta-lactamase ratio, 16 h, percent of rosiglitazone response, DMSO as zero; series mostly up to 76.7 µM. The gist of the method:
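Cells were plated and held 6–6.5 h at 37 C, then compounds were added as a titration series. After a further 16 h, CCF4 dye was loaded for 2 h at room temperature and emission at 460/530 nm recorded.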

The target in assay [5] is Vitamin D3 receptor (Homo sapiens) (UniProt P11473). In words: qHTS assay for small molecule antagonists of vitamin D receptor signaling (AID 588541; calls by dose curve;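 further: receptor activated by calcitriol during compound treatment; on the % scale 0 is the no-effect control and ±100 the full control effect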). The following applies: HEK293T VDR-UAS-bla, beta-lactamase ratio, antagonist mode; series mostly up to 76.7 µM. An outline of the steps: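 VDR-UAS-bla HEK293T cells (2000/well, 2% charcoal-stripped FBS) were treated with titrated compounds plus 1-alpha,25-dihydroxyvitamin D3 (50 nM or 3 nM final) for 16 h at 37 C. CCF4 beta-lactamase fluorescence was read; Hill fits gave IC50.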

Assay [6] in a line: qHTS assay for small molecule agonists of retinoid X receptor alpha signaling (AID 588544; calls by dose curve;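 on activation: 0% = DMSO basal wells and 100% = reference agonist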). The following applies: HEK293T RXRa-UAS-bla, beta-lactamase reporter, 18 h; 530 nm emission.
For assay [7], the target named is Retinoic acid receptor RXR-alpha (Homo sapiens) (UniProt P19793). The description is as above. The following applies: HEK293T RXRa-UAS-bla, beta-lactamase reporter, 18 h; series mostly up to 76.7 µM.
Assay [8] has as its target Thyroid hormone receptor beta (Homo sapiens) (UniProt P10828). In words: qHTS assay for small molecule agonists of thyroid hormone receptor beta signaling (AID 588545; calls by dose curve;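 further: 0% = DMSO only and 100% = 10 nM T3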). The following applies: TR-UAS-bla GripTite HEK 293, beta-lactamase ratio, agonist mode, 18 h; series mostly up to 76.7 µM. The gist of the method:
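TR-UAS-bla GripTite HEK 293 cells (2500/well, medium with 2% charcoal/dextran FBS) were treated in agonist mode for 18 h at 37 C, titrated. Beta-lactamase was read by CCF4 ratio after 2 h; normalized to 10 nM T3 (100%) and DMSO, Hill-fitted for EC50 and efficacy.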

Assay [9] is described as follows: qHTS assay for small molecule antagonists of retinoid X receptor alpha signaling (AID 588546; active means well fitted inhibition curve with a large enough effect in the signal ratio, with a control signal flat, not every such curve was filed as active; the % refers to the signal ratio;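 further: cells stimulated with 9-cis-retinoic acid as agonist; on the % scale 0 is the no-effect control and ±100 the full control effect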). The following applies: HEK293T RXRa-UAS-bla, beta-lactamase ratio, antagonist mode; measured here: W530 green channel, cytotoxicity proxy. An outline of the steps: (§2)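 Beta-lactamase reporter inhibition, read as CCF4 fluorescence ratio (ex 405, em 460/530 nm) after 2 h at RT. HEK293T UAS-bla cells, 2500/well, were stimulated with 9-cis-RA at 500 or 100 nM final alongside test compound for 18 h at 37 C.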

In assay [10] the target is Retinoic acid receptor RXR-alpha (Homo sapiens) (UniProt P19793). The assay is described as above. The following applies: HEK293T RXRa-UAS-bla, beta-lactamase ratio, antagonist mode. The gist of the method: as §2
In assay [11] the target is Thyroid hormone receptor beta (Homo sapiens) (UniProt P10828). In words: qHTS assay for small molecule antagonists of thyroid hormone receptor beta signaling (AID 588547; active means well fitted inhibition curve with a large enough effect in the signal ratio, with a control signal flat, not every such curve was filed as active; the % refers to the signal ratio;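 further: cells stimulated with 0.4 nM T3 agonist during compound exposure; on the % scale 0 is the no-effect control and ±100 the full control effect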). The following applies: TR-UAS-bla HEK293, beta-lactamase ratio, antagonist mode, 18 h. The gist of the method:
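TR-UAS-bla GripTite HEK293 cells in 2% charcoal/dextran FBS medium were preincubated 4 h at 37 C, given compound (0.59 nM to 92 uM) plus 0.4 nM T3 (final) for 18 h, then CCF4 for 2 h at RT; Hill fit gave IC50.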

Assay [12] in a line: qHTS assay for small molecule activators of the p53 signaling pathway (AID 651743; active means well fitted activation curve with a large enough effect in the signal ratio, not every such curve was filed as active; the % refers to the signal ratio; further: % of control where 0% means no effect). The following applies: HCT-116 p53RE-bla, beta-lactamase FRET ratio, 16 h; activation: stronger effect = higher value. The gist of the method:
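Agonist-mode quantitative HTS in HCT-116 cells carrying a p53-response-element beta-lactamase reporter; 16 h compound treatment at 37 C, then FRET substrate loading for 2 h at room temperature and fluorescence read.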

A short description of assay [13]: qHTS assay for environmental chemicals that activate the Aryl hydrocarbon Receptor (AhR) signaling pathway (AID 651777). Further: % of control where 0% means no effect; nearly all actives have a fitted effect of over 15% in size. The following applies: 1A2-DRE human hepatoma cells, luciferase, 24 h; activation: stronger effect = higher value. An outline of the steps:
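Human hepatoma 1A2-DRE cells, stably carrying a dioxin response element and CYP1A2 promoter driving luciferase, were exposed to compounds for 24 hr at 37 C and 5% CO2. Luciferase signal was then read after 30 min One-Glo at room temperature.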

Assay [14] deals with Peroxisome proliferator-activated receptor alpha (Homo sapiens) (UniProt Q07869). In words: qHTS assay for small molecule agonists of the peroxisome proliferator-activated receptor alpha (PPARalpha) signaling pathway (AID 651778). Further: % of control where 0% means no effect. The following applies: PathHunter PPARalpha complementation, chemiluminescence, 6 h; max response: stronger effect = higher value. The gist of the method:
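Cells plated at 2,000/well and held overnight at 37 C, 5% CO2, then compound added by pin tool for 6 hr; after PathHunter detection reagent and 60 min at room temperature, chemiluminescence from enzyme complementation was read.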

Assay [15] can be described thus: qHTS assay for small molecule agonists of the antioxidant response element (ARE) signaling pathway measured by Nrf2-dependant transcriptional activity (AID 720636; active means well fitted curve in the direction sought with a large enough effect in the repeat runs; an effect the other way counts as inactive or inconclusive; further: % of control where 0% means no effect). The following applies: ARE-luc HepG2, Nrf2 luciferase reporter, 16 h; series mostly up to 92.4 µM. An outline of the steps:
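ARE-luc HepG2 cells carrying an Nrf2-responsive luciferase reporter were plated in medium with 1% dialyzed FBS, left 6 hr at 37 C to attach, then exposed to compound for 16 hr. Luciferase luminescence was read after ONE-Glo addition.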

A short description of assay [16]: qHTS assay for small molecule agonists of the antioxidant response element (ARE) signaling pathway measured by Nrf2-dependant transcriptional activity - cell viability counter screen (AID 720653; active means well fitted curve in the direction sought with a large enough effect in the repeat runs; an effect the other way counts as inactive or inconclusive; further: on the % scale 0 is the no-effect control and ±100 the full control effect). The following applies: ARE-bla HepG2 viability, CellTiter-Glo ATP luminescence, 16 h; max response: stronger effect = lower value. The gist of the method: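 ARE-bla HepG2 cells (2,000/well) rested 5 hrs at 37C/5% CO2, then exposed to compounds in DMSO for 16 hrs. Viability was read in the same wells as intracellular ATP by luminescence, 30 min at room temperature after reagent addition.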

Assay [17] is described as follows: qHTS assay for cell viability of HEK293 cells (AID 743288). Further: nearly all actives have a fitted effect of over 50% in size. Further: potency means the concentration at half of the fitted maximal effect. The following applies: ATP luminescence (CellTiter-Glo), 18 h; max response: stronger effect = lower value. An outline of the steps: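 HEK293, 18 h, 37 C, ATP luminescence. Cells at 2,000/well were allowed at least 5 h to settle before dosing; CellTiter-Glo developed 30 min at RT.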
Assay [18] can be described thus: qHTS assay for cell viability of the p53RE-bla HCT-116 cell line (AID 743292). Further: on the % scale 0 is the no-effect control and ±100 the full control effect; nearly all actives have a fitted effect of over 55% in size. The following applies: p53RE-bla HCT-116 viability, ATP luminescence, 16 h; series mostly up to 95 µM. An outline of the steps:
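CellSensor p53RE-bla HCT-116 cells, 4,000/well, preincubated 5 h at 37 C, then exposed to compounds in DMSO for 16 h at 37 C. Viability read as CellTiter-Glo luminescence (intracellular ATP) after 30 min at room temperature.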

For assay [19], the target named is Nuclear receptor subfamily 1 group I member 2 (Rattus norvegicus) (UniProt Q9R1A7). In words: qHTS assay for small molecule activators of the rat pregnane X receptor (rPXR) signaling pathway (AID 651751; call rule not given here; further: 0% is about no effect). The following applies: rPXR reporter cells, luciferase (One-Glo), 24 h.
Assay [20] in a line: qHTS assay for small molecule activators of the human pregnane X receptor (PXR) signaling pathway (AID 720659; call rule not given here; further: 0% is about no effect). The following applies: DPX-2 HepG2 CYP3A4-luciferase, 24 h; series mostly up to 92.3 µM.

Where “and” joins values, the source holds several entries; their conditions need not be identical. Identical values can stand only once. Results filed as inconclusive are left out. The source holds several records for some structures; these can differ, active in one and inactive in another. Calls of active or inactive are those of the source. Unless noted, the call rests on the fitted dose curve; in most records, active means well fitted curve in the direction sought with a large enough effect; inconclusive means small, poorly fitted or top-dose-only effect, or another doubt; inactive means no such curve, though single readings can be large; an effect the other way counts as inactive or inconclusive.

Chain of Retinoic acid receptor RXR-alpha (Homo sapiens) (P19793 whole entry, looked up): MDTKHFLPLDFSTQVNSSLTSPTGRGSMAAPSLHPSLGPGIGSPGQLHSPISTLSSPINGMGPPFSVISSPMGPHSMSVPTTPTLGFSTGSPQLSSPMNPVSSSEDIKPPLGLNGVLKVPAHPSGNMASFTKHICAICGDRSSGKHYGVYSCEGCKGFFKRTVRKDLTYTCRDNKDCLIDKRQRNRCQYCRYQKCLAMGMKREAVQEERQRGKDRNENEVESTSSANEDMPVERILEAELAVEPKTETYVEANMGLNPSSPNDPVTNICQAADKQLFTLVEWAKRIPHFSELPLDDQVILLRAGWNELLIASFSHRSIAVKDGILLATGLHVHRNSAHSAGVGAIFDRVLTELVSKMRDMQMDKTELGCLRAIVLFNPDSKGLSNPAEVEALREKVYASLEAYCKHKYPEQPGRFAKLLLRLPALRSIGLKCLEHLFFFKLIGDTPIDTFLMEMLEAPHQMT
Chain of Vitamin D3 receptor (Homo sapiens) (P11473 whole entry, looked up): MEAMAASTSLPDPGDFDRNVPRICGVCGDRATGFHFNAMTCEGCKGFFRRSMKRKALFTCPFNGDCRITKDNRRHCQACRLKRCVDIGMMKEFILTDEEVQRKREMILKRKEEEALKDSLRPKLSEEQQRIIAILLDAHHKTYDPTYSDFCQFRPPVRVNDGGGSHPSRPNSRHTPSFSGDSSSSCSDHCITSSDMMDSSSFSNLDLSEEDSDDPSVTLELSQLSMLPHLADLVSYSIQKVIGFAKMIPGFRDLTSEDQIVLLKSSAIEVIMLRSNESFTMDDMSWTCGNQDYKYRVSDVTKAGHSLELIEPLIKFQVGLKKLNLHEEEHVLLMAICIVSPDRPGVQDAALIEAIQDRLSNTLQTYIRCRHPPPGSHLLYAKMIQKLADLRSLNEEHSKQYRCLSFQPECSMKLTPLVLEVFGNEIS
Chain of Estrogen receptor (Homo sapiens) (P03372 whole entry, looked up): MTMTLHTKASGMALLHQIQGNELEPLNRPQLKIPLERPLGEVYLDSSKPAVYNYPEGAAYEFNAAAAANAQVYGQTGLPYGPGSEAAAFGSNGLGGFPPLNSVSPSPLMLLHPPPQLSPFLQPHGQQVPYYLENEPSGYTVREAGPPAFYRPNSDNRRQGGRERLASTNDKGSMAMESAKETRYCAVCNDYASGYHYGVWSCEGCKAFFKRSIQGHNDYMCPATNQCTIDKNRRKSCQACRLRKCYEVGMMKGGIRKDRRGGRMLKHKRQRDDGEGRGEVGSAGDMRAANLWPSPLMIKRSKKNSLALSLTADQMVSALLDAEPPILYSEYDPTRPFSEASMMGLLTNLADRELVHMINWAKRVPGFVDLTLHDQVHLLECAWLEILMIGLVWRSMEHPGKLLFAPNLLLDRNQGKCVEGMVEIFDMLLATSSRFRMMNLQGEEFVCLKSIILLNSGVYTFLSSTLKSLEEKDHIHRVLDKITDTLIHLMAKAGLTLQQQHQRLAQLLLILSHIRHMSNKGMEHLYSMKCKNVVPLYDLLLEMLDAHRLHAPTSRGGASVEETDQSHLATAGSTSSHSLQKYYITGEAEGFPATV
Chain of Peroxisome proliferator-activated receptor gamma (Homo sapiens) (P37231 whole entry, looked up): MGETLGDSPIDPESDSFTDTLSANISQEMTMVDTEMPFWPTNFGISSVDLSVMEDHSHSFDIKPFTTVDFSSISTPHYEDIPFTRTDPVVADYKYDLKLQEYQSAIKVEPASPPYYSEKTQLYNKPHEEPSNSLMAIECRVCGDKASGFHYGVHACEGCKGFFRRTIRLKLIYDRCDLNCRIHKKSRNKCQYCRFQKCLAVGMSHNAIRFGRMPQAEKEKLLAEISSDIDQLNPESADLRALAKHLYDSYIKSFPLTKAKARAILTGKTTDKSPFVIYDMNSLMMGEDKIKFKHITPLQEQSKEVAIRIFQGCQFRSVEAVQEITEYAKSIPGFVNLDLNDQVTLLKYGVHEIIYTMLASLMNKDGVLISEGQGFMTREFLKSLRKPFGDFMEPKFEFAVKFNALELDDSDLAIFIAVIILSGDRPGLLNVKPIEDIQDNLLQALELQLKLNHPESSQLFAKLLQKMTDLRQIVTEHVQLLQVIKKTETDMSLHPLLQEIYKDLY
Chain of Peroxisome proliferator-activated receptor alpha (Homo sapiens) (Q07869 whole entry, looked up): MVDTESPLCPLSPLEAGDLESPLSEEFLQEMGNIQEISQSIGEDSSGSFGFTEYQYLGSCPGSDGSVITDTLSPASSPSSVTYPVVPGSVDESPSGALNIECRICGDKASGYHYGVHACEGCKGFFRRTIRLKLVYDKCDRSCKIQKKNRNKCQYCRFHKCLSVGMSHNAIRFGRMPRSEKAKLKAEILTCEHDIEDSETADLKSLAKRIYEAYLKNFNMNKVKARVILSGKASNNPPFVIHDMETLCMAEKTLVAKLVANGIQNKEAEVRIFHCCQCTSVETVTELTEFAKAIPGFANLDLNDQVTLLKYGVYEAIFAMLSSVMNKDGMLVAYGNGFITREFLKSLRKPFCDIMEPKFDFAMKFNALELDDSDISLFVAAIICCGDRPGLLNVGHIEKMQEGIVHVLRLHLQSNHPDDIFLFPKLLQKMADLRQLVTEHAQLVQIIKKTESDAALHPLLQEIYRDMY
Chain of Thyroid hormone receptor beta (Homo sapiens) (P10828 whole entry, looked up): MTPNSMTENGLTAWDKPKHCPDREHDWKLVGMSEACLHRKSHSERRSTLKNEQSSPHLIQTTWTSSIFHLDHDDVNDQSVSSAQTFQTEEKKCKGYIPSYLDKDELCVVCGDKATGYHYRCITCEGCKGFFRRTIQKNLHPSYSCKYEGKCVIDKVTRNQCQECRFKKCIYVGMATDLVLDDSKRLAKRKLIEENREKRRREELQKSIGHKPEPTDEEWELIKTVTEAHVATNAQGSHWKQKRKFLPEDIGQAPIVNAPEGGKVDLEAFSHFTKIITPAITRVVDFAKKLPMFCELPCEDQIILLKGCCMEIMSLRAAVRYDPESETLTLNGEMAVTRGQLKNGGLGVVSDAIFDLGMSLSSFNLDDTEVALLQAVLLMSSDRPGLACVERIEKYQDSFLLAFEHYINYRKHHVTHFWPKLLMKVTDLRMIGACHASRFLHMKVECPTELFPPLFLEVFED
Chain of Nuclear receptor subfamily 1 group I member 2 (Rattus norvegicus) (Q9R1A7 whole entry, looked up): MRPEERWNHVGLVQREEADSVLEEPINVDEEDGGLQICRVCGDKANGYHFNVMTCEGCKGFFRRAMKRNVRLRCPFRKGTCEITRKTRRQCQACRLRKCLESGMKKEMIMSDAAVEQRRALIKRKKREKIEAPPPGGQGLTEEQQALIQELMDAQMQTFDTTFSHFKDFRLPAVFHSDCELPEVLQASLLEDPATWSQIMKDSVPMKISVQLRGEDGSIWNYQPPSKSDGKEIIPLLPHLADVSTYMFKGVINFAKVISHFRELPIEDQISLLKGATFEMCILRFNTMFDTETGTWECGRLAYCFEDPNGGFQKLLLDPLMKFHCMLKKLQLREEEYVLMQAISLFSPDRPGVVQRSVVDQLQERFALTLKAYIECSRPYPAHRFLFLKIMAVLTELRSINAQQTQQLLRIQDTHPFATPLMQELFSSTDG
Chain of Peroxisome proliferator-activated receptor delta (Homo sapiens) (Q03181 whole entry, looked up): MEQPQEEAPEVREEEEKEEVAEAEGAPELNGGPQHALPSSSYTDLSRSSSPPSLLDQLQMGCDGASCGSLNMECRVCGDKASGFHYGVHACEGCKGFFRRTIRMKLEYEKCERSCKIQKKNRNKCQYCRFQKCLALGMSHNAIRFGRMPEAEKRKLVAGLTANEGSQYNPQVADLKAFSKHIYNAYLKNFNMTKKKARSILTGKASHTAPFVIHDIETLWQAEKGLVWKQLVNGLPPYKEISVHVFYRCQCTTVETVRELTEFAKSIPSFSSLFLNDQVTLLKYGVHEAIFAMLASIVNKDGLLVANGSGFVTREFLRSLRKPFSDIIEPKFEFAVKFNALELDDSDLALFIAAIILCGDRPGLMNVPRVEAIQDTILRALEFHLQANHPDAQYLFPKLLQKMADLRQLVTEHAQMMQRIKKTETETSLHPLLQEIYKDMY

As to `C/C=C/C/C=C\CCCCCCCCOC(C)=O`, the Potency result in assay [1], in assay [3], in assay [5], in assay [7], in [8] and in assay [15] was “inactive” throughout. Also, the Potency result in assay [18] was “inactive”. The max response in [2] was 15.9%; in [6], -14.4%; in [9], -5.66%; in assay [10] it was -0.494% (inactive); in [14], -1.2% (inactive); in assay [16], 5.44% (inactive). Besides, the max response in assay [17] is 0.639% (inactive); in assay [19], 0.0563% (inactive). The outcome in [4] and in [20] was inactive. Moreover, in assay [11], the activity change % (negative = inhibition) is -5.4% (inactive). For the same molecule, the activation was -0.736% (inactive) in [12] and 1.59% (inactive) in assay [13].

As to `CC(=O)CC(=O)Nc1ccccc1C`, the Potency result in assay [1], in [8], in assay [15] and in assay [18] was “inactive” each time. The result in [4] was inactive. The max response is 16.5% in assay [6]; 14.1% in assay [9]; -30.4% (inactive) in assay [10]; -0.992% (inactive) in [14]; -6.37% (inactive) in assay [16]; -10.9% (inactive) in [17]. For the same molecule, the activity change % (negative = inhibition) in [11] is 7.41% (inactive). For the same molecule, the activation was -0.568% (inactive) in assay [12] and 3.12% (inactive) in assay [13].

For the molecule `CCCCOCC(C)O` (stereo not given), the Potency entry in assay [1], in assay [7], in assay [8], in assay [15] and in assay [18] was “inactive” in each case. In [4], the outcome was inactive. For the same molecule, the max response was -5.52% in assay [6]; 12% and -0.638% in assay [9]; -37.2% (inactive) and 3.13% (inactive) in assay [10]; 0.397% (inactive) and 0.0173% (inactive) in [14]; -1.21% (inactive) and -1.7% (inactive) in [16]; -2.11% (inactive) in assay [17]. Moreover, in [19], the max response is 5.94% (inactive) and 2.87% (inactive). Moreover, the activity change % (negative = inhibition) in [11] was -39.6% (inactive) and 0.784% (inactive). Further, the activation was -6.14% (inactive) in assay [12]; 1.48% (inactive) and -0.559% (inactive) in assay [13]. Moreover, the Potency in assay [17] is 1410 µM (active).

Regarding `CCCCCCCCCCCCCc1ccccc1`, the Potency entry in [1], in assay [3], in assay [5], in [7], in assay [8] and in [15] was “inactive” throughout. Further, in assay [18], the Potency entry was “inactive”. The max response in assay [2] was 21.6%; in assay [6], -8.78%; in assay [9] it was -13.4%; in assay [14], -0.643% (inactive); in assay [16] it was -7.31% (inactive); in assay [17], 4.66% (inactive). The max response in assay [19] is 0.527% (inactive). Besides, the result in assay [4] and in assay [20] was inactive. The activity change % (negative = inhibition) in assay [11] is 11.3% (inactive). Further, the activation in assay [12] was 1.08% (inactive); in assay [13], 2.83% (inactive).

As to `c1ccc2cc3ccccc3cc2c1`, the Potency result in assay [1], in assay [5], in assay [7], in assay [8] and in assay [18] was “inactive” in each case. Further, the outcome in [4] was inactive. Also, the max response in assay [6] is -12.9%; in [9], 21.2%; in assay [14] it was -0.274% (inactive); in assay [16], -8% (inactive); in assay [17], -2.63% (inactive); in assay [19] it was 4.65% (inactive). Also, the activity change % (negative = inhibition) in assay [11] was -13.8% (inactive). Further, the activation is 7.64% (inactive) in assay [12] and 1.49% (inactive) in assay [13].

The values above are taken from PubChem BioAssay (NCATS).
